# Data published in article PMC5540273 (PLoS ONE, 2017).
# How the values were obtained:
# VEGFR2 = tested on: T1, VEGFR2
# T1 construct: gene KDR
# YANK1 = tested on: T2, YANK1
# T2 construct: gene STK32A
# YANK3 = tested on: T3, YANK3
# T3 construct: gene STK32C
# YSK1 = tested on: T4, YSK1
# T4 construct: gene STK25
# 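Also: kd values determined as follow-up on hits from a single-replicate KINOMEscan panel screen.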
smiles,measurement,setting,value
Cn1ccc2ncnc(Oc3ccc(NC(=O)Nc4ccccc4)cc3)c21,Kd,VEGFR2,0.045 µM
CCn1c(-c2cccnc2O)nc2cnccc21 [SB-736715],Kd,WEE2,> 10 µM
Cc1ccc(-c2cc(-c3c[nH]nc3-c3ccccn3)ccn2)cc1 [GW684088],Kd,WNK4,> 10 µM
Nc1ncnc2[nH]c(-c3ccccc3)nc12 [AH5015],Kd,YANK1,> 10 µM
Cn1cncc1-c1ccc2ncnc(Nc3ccc(OCc4ccccc4)cc3)c2c1 [GW320571],Kd,YANK1,> 10 µM
CS(=O)(=O)c1ccc(-c2nc3n(c2-c2ccncc2)CCC3)cc1 [SKF-105942],Kd,YANK3,> 10 µM
CCCc1ccc(S(=O)(=O)NC2CCN(c3ccnc(Nc4ccc(F)cc4)n3)C2)cc1 (stereo not drawn) [GSK1379715],Kd,YANK3,> 10 µM
same,Kd,YSK1,> 10 µM
CCn1c(-c2ccccn2)nc2cnccc21 [SB-736398],Kd,YSK1,> 10 µM
